Results published in PubChem BioAssay (Tox21).
Records with an inconclusive call do not appear. Entries that show only a call come without a potency. Active and inactive are the calls of the source. The call rests on the fitted dose curve; in most records, active means well fitted cell-killing curve with a large enough effect in the repeat runs; inconclusive means weak or mixed curves; inactive means flat fitted curve, though single readings scatter.

experiment: qHTS assay to identify small molecule antagonists of the TGF-beta/Smad signaling pathway - cell viability counter screen (AID 1346824); details: SBE-bla HEK293T viability, CellTiter-Glo luminescence; series mostly up to 76.8 µM; further: nearly all actives have a fitted effect of over 50% in size
Source text: U.S. Tox21 Program National Center for Advancing Translational Sciences [NCATS] NIH Chemical Genomics Center [NCGC] U.S. Environmental Protection Agency [EPA] National Institutes of Environmental Health Sciences [NIEHS] National Toxicology Program [NTP] U.S. Food and Drug Administration [FDA] Tox21 Assay Overview: Transforming growth factor beta (TGF-beta) superfamily consists of a large number of structurally related dimeric proteins that act as hormones or local mediators in regulating a wide range of biological functions. This superfamily includes TGF-betas themselves, the bone morphogenetic proteins (BMPs) and the activins. These ligands induce oligomerization of serine/threonine receptor kinases and phosphorylate the cytoplasmic signaling molecules of Smad protein family. CellSensor SBE-bla HEK 293T cell line (Life Technologies, Carlsbad, CA), responsive to TGF-beta was used to screen Tox21 10K compound library for identification of agonists/antagonists of the Smad signaling pathway. This cell line contains a beta-lactamase reporter gene under control of the Smad binding element (SBE) stably integrated into HEK 293T cells. Also cytotoxicity of the compounds was tested in parallel by measuring the cell viability using CellTiter-Glo assay system in the same wells.
Tox21 Assay Protocol Summary: SBE-bla HEK 293T cells were dispensed at 4,000/well in 5 uL of assay medium into black wall/clear-bottom 1536-well plates using a Multidrop Combi (ThermoFisher Scientific, Waltham, MA) dispenser. After the assay plates were incubated at 37 C and 5% CO2 for an overnight, 23 nL of compounds dissolved in DMSO, positive controls or DMSO only was transferred to the assay plate by a Pintool station (Kalypsys, San Diego, CA). Compound transfer was followed by the addition of 1 uL of 0.25 ng/mL TGF-beta1 or assay buffer using two separate tips of Flying Reagent Dispenser (FRD, Aurora Discovery, San Diego, CA). The assay plates were incubated at 37 C and 5% CO2 for 5 hr. One uL of LiveBLAzer B/G FRET substrate (Life Technologies) was added using a Flying Reagent Dispenser (FRD, Aurora Discovery, San Diego, CA) and the plates were incubated at room temperature for 2 hr. Fluorescence intensity (405 nm excitation, 460 nm and 530 nm emissions) was measured using an Envision plate reader (PerkinElmer, Shelton, CT). For cytotoxicity read, 4 uL of CellTiter-Glo reagent (Promega Corporation, Madison, WI) was added to each well of the assay plates using FRD. After 30 min incubation at room temperature, the luminescence intensity was measured using ViewLux plate reader (PerkinElmer).
Potency means the concentration at half of the fitted maximal effect.

SMILES	Potency	viability change, negative = cytotoxic
CC(C)(C)C(=O)OCOC(=O)C1N2C(=O)CC2S(=O)(=O)C1(C)C (stereo not given)	inactive	–
C[C@@H]1C[C@H]2[C@@H]3CCC4=CC(=O)C=C[C@]4(C)[C@@]3(Cl)[C@@H](O)C[C@]2(C)[C@@]1(OC(=O)c1ccco1)C(=O)CCl	inactive	–
CCOC(=O)O[C@]1(C(=O)OCCl)CC[C@H]2[C@@H]3CCC4=CC(=O)C=C[C@]4(C)[C@H]3[C@@H](O)C[C@@]21C	inactive	–
N#CC1(c2ccc(F)cc2)CCC(=O)CC1	inactive	–
O=Cc1cc(O)ccc1Br	inactive	–
CCN(C(=O)c1cc(C)cc(OC[C@H](C)Nc2ccncc2)c1)C(C)C	inactive	–
Nc1ccc2c3c(cccc13)-c1ccccc1-2	inactive	–
C/C(=C(/OCCOc1ccc(Cl)cc1)c1ccc(Cl)cc1Cl)n1ccnc1	inactive	–
COc1cccc(N)c1	inactive	–
CC(C)(C)C(=O)OCOC(=O)[C@@H]1N2C(=O)[C@@H](NC(=O)[C@H](N)c3ccccc3)[C@H]2SC1(C)C	inactive	–
CC(=O)SC[C@@H](Cc1ccccc1)C(=O)NCC(=O)OCc1ccccc1	inactive	–
C[n+]1ccn(Cc2ccccc2)c1	inactive	–
CCCCCCCCCCCCCCCC(=O)OC[C@H](O)[C@H]1OC(=O)C(O)=C1O	inactive	–
CCCCCCCCCCCCCC[P+](CCCC)(CCCC)CCCC (tested in a mixture with another compound)	27.7 µM (active)	–
O=C1C=CC(=O)N1c1ccc(Cc2ccc(N3C(=O)C=CC3=O)cc2)cc1	inactive	–
CN(C/C=C/C#CC(C)(C)C)Cc1cccc2ccccc12	inactive	–
CC(NN)c1ccccc1 (stereo not given)	–	2.36% [at 15.8 µM] (inactive)
COc1ccc(C(=O)/C(Br)=C\C(=O)O)cc1	inactive	–
Oc1ccc2c(c1)-c1ccccc1C2	inactive	–
O=c1[nH]cnc2nc[nH]c12	inactive	–

SMILES	Potency	viability change, negative = cytotoxic
NNc1nc(-c2ccccc2)cs1	inactive	–
CN(C)c1ccc(C2(c3ccc(N(C)C)cc3)OC(=O)c3cc(N(C)C)ccc32)cc1	inactive	–
CSc1ccc2c(c1)C(N1CCN(C)CC1)Cc1ccccc1S2 (stereo not given)	inactive	–
C[C@]12CCC(=O)C=C1CC[C@@H]1[C@@H]2[C@@H](O)C[C@@]2(C)[C@H]1CC[C@]2(O)C(=O)COC(=O)CCC(=O)O	inactive	–
O=C(OCC1CO1)C1CCCCC1C(=O)OCC1CO1 (stereo not given)	inactive	–
O=c1cccccc1O	inactive	–
CCC(C)Nc1ccc(NC(C)CC)cc1 (stereo not given)	25 µM (active)	–
CCC(N)(CO)CO	inactive	–
Cc1nc(-c2ccc3c(c2)CCN(CCC2CCC(NC(=O)/C=C/c4ccc(F)cc4)CC2)CC3)no1 (stereo not given)	inactive	–
c1cc(C(c2ccc(OCC3CO3)cc2)c2ccc(OCC3CO3)cc2)ccc1OCC1CO1 (stereo not given)	inactive	–
CC(C)C(C)(C)C(C)(C)C(C)(C)S	inactive	–
C=CC(=O)OCC(CO)(COCC(COC(=O)C=C)(COC(=O)C=C)COC(=O)C=C)COC(=O)C=C	48.4 µM (active)	–
O=[N+]([O-])c1cc(Cl)c(Cl)c(Cl)c1Cl	inactive	–
Cc1c(C)c2c(c(C)c1OC(=O)CCC(=O)O)CC[C@@](C)(CCC[C@H](C)CCC[C@H](C)CCCC(C)C)O2	inactive	–
CN(C)[C@@H]1C(=O)C(C(N)=O)=C(O)[C@@]2(O)C(=O)C3=C(O)c4c(O)cccc4C[C@H]3C[C@@H]12	inactive	–
CC1=C(C(=O)OC(C)C)C(c2cccc([N+](=O)[O-])c2)C(C(=O)OC2CN(C(c3ccccc3)c3ccccc3)C2)=C(N)N1 (stereo not given)	inactive	–
O=c1cc(-c2ccc(O)cc2)oc2cc(O)cc(O)c12	inactive	–
Cc1ccc(O)c(C(C)(C)C)c1	inactive	–
NC(=O)CC[C@@H]1NC(=O)[C@H](Cc2ccccc2)NC(=O)[C@H](Cc2ccc(O)cc2)NC(=O)CCSSC[C@@H](C(=O)N2CCC[C@H]2C(=O)N[C@@H](CCCN=C(N)N)C(=O)NCC(N)=O)NC(=O)[C@H](CC(N)=O)NC1=O	inactive	–
CCCCCCCC/C=C\CCCCCCCCOCCO	63.7 µM (active)	–
